Laboratory results: the supplement of paper PMC7411054
Where a name gives a salt, the structure may show the parent alone.

Experiments:
Experiment in all cases: phenotypically active (imaging signature differs from DMSO and reproducible) at any of 0.3-9 uM (binary (1 = active, 0 = inactive)); higher = active
Conditions in all cases: treatment time: 24 h
[1] = tested on: A549-ACTB-RAB5A
How it was run: (§1)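 Fifteen reporter lines derived from A549, HepG2 and WPMY1 cells by gene editing, carrying BFP for segmentation plus GFP and RFP/FusionRed markers, were exposed to 0.3, 1, 3 or 9 µM for 24 h in four wells each and imaged live. Live-cell features from each well were normalised to solvent control wells. A well set counted as deviating when ≥3 of 4 wells lay beyond the 95th percentile of control Euclidean distances, and as reproducible when the median replicate Pearson correlation exceeded the 95th percentile of non-replicates. Phenotypic activity was assigned only when both criteria were met.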

[2] = tested on: A549-CANX-COX4
How it was run: as §1

[3] = tested on: A549-GM130-SQSTM1
How it was run: as §1

[4] = tested on: A549-TP53BP1-CLTA
How it was run: as §1

[5] = tested on: A549-TUBA1B-RELA
How it was run: as §1

[6] = tested on: HepG2-ACTB-RAB5A
How it was run: as §1

[7] = tested on: HepG2-CANX-COX4
How it was run: as §1

[8] = tested on: HepG2-GM130-SQSTM1
How it was run: as §1

[9] = tested on: HepG2-TP53BP1-CLTA
How it was run: as §1

[10] = tested on: HepG2-TUBA1B-RELA
How it was run: as §1

[11] = tested on: WPMY1-ACTB-RAB5A
How it was run: as §1

[12] = tested on: WPMY1-CANX-COX4
How it was run: as §1

[13] = tested on: WPMY1-GM130-SQSTM1
How it was run: as §1

[14] = tested on: WPMY1-TP53BP1-CLTA
How it was run: as §1

[15] = tested on: WPMY1-TUBA1B-RELA
How it was run: as §1

Measured: phenotypically active

O=C1CN2Cc3c(ccc(Cl)c3Cl)N=C2N1 [Anagrelide hydrochloride]
inactive: [1] 0 | [2] 0 | [3] 0 | [4] 0 | [5] 0 | [6] 0 | [7] 0 | [8] 0 | [9] 0 | [10] 0 | [11] 0 | [12] 0 | [13] 0 | [14] 0 | [15] 0

O=C(/C=C\c1ccc(O)c(O)c1)O[C@H]1C[C@](OC(=O)/C=C/c2ccc(O)c(O)c2)(C(=O)O)C[C@H](O)[C@H]1O [Cynarin]
inactive: [1] 0 | [2] 0 | [3] 0 | [4] 0 | [5] 0 | [6] 0 | [7] 0 | [8] 0 | [9] 0 | [10] 0 | [11] 0 | [12] 0 | [13] 0 | [14] 0 | [15] 0

CC(COc1ccccc1)N(CCCl)Cc1ccccc1 (stereo not given) [phenoxybenzamine]
inactive: [1] 0 | [2] 0 | [3] 0 | [4] 0 | [5] 0 | [6] 0 | [7] 0 | [8] 0 | [9] 0 | [10] 0 | [11] 0 | [12] 0 | [13] 0 | [14] 0 | [15] 0

O=C(O)[C@]1(O)C[C@H](O)[C@@H](O)[C@@H](O)C1 [Quinic acid]
inactive: [1] 0 | [2] 0 | [3] 0 | [4] 0 | [5] 0 | [6] 0 | [7] 0 | [8] 0 | [9] 0 | [10] 0 | [11] 0 | [12] 0 | [13] 0 | [14] 0 | [15] 0

CC(C)NCCCC1(C(N)=O)c2ccccc2-c2ccccc21 [indecainide]
inactive: [1] 0 | [2] 0 | [3] 0 | [4] 0 | [5] 0 | [6] 0 | [7] 0 | [8] 0 | [9] 0 | [10] 0 | [11] 0 | [12] 0 | [13] 0 | [14] 0 | [15] 0

CCCNC(C)C(=O)Nc1c(C)csc1C(=O)OC (stereo not given) [articaine]
inactive: [1] 0 | [2] 0 | [3] 0 | [4] 0 | [5] 0 | [6] 0 | [7] 0 | [8] 0 | [9] 0 | [10] 0 | [11] 0 | [12] 0 | [13] 0 | [14] 0 | [15] 0

C[C@]12CC[C@@H]3c4ccc(O)cc4CC[C@H]3[C@@H]1CCC2=O [estrone]
inactive: [1] 0 | [2] 0 | [3] 0 | [4] 0 | [5] 0 | [6] 0 | [7] 0 | [8] 0 | [9] 0 | [10] 0 | [11] 0 | [12] 0 | [13] 0 | [14] 0 | [15] 0

Cn1cnc([N+](=O)[O-])c1Sc1ncnc2nc[nH]c12 [azathioprine]
inactive: [1] 0 | [2] 0 | [3] 0 | [4] 0 | [5] 0 | [6] 0 | [7] 0 | [8] 0 | [9] 0 | [10] 0 | [11] 0 | [12] 0 | [13] 0 | [14] 0 | [15] 0

COc1cc2c(NC3CCN(C)CC3)nc(N3CCCN(C)CC3)nc2cc1OCCCN(C)C
inactive: [1] 0 | [2] 0 | [3] 0 | [4] 0 | [5] 0 | [6] 0 | [7] 0 | [8] 0 | [9] 0 | [10] 0 | [11] 0 | [12] 0 | [13] 0 | [14] 0 | [15] 0

COc1ccc(-c2noc(CSc3nnc(C)n3-c3ccc(OC)cc3)n2)cc1
inactive: [1] 0 | [2] 0 | [3] 0 | [4] 0 | [5] 0 | [6] 0 | [7] 0 | [8] 0 | [9] 0 | [10] 0 | [11] 0 | [12] 0 | [13] 0 | [14] 0 | [15] 0

O=P(O)(O)C(O)(Cc1cccnc1)P(=O)(O)O [risedronate]
inactive: [1] 0 | [2] 0 | [3] 0 | [4] 0 | [5] 0 | [6] 0 | [7] 0 | [8] 0 | [9] 0 | [10] 0 | [11] 0 | [12] 0 | [13] 0 | [14] 0 | [15] 0

NC(=O)OCC(COC(N)=O)c1ccccc1 [felbamate]
inactive: [1] 0 | [2] 0 | [3] 0 | [4] 0 | [5] 0 | [6] 0 | [7] 0 | [8] 0 | [9] 0 | [10] 0 | [11] 0 | [12] 0 | [13] 0 | [14] 0 | [15] 0
